Rev-erbA mod: modulators of human Rev-erb alpha DNA binding. P20393. Rev-erbα–FITC-DNA binding, fluorescence polarization, 90 min. activity, % at 10 µM. 0.79% of 370,000 active. AID 1259318;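 active = activity above about 14%, limit read from the data; passing the limit was not always enough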;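 also: 0% = DMSO wells with 35 nM protein and 100% = DMSO wells with 750 nM protein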
ssDAF-12 act: activates DAF-12 receptor from parasite S. stercoralis; HEK293 ssDAF-12/GRIP1 lit1-tk-luc reporter, luminescence; % of 3 µM dafachronic acid response; activation, % at 6.8 µM; 1% of 370,000 active; AID 652126;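 active = activation above the mean over all tested compounds plus 3 SD, cut at about 0.9% in these data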;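 also: 0% = DMSO-only wells and 100% = 3 µM delta7-dafachronic acid wells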
DAX1 inh-1: inhibitors of DAX1 repression of SF-1 activated StAR promoter | HEK293T StAR-luciferase reporter, SF-1/DAX-1 repression relief | inhibition, % at 6.8 µM | 1.1% of 370,000 active;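 active = inhibition above the mean over all tested compounds plus 3 SD, cut at about 3.6% in these data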;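 also: 0% = DAX-1 cells with DMSO and 100% = cells lacking DAX-1 with DMSO; higher inhibition means more luminescence from relief of DAX-1 repression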
hcDAF-12 act: H. contortus DAF-12 activation, primary screen. AID 652067. HEK293 hcDAF-12 lit1-tk-luc reporter, luminescence; 0% DMSO, 100% Δ7-dafachronic acid. 1.4% of 370,000 active. activation, % at 6.8 µM;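 active = activation above the mean of all tested compounds plus 3 SD, cut at about 5.5% in these data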;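 also: 100% = response to 3 µM Δ7-dafachronic acid high control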
hgDAF-12 ag: hgDAF-12 agonism, primary luciferase screen; 1.8% of 370,000 active; HEK293 GAL4-hgDAF12 UAS-luciferase reporter, agonist luminescence; normalized to butyrate control; activation, % at 6.8 µM;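 active = activation above a cutoff set at the mean of all screened compounds plus 3 SD, cut at about 10% in these data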;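 also: 0% = DMSO wells and 100% = sodium butyrate wells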
DAX1 inh-2: inhibits human nuclear receptor DAX1. AID 504766. inhibition, % at 6.75 µM. P51843. 0.99% of 340,000 active. HEK293 Gal4-DAX1 luciferase reporter, luminescence;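 active = inhibition above the mean over all tested compounds plus 3 SD, cut at about 4.2% in these data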;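 also: 0% = DAX1-transfected cells with DMSO and 100% = empty-vector control cells with DMSO; inhibition shows as a rise in luminescence from relieved DAX1 repression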
Target sequence (P51843 207-470 limits assumed): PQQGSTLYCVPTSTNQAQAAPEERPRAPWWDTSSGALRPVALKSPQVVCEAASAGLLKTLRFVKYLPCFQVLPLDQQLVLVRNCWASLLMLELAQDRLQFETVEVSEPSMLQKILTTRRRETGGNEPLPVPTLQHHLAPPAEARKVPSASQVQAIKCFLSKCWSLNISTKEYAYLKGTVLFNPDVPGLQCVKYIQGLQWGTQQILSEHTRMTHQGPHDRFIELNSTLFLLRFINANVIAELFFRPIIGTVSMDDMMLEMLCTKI
DAX1 conf: confirmation of human DAX1 (NR0B1) inhibitors; shares compounds with DAX1 inh-1; HEK293T StAR-promoter luciferase reporter, SF-1/DAX-1 repression; inhibition, % at 6.8 µM; 87% of 2,400 active; AID 652134;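 active = inhibition above the average of every tested compound plus 3 SD, cut at about 3.8% in these data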;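 also: 0% = DAX-1 cells with DMSO and 100% = no DAX-1 control cells with DMSO; active compounds raise luminescence by relieving repression of the StAR reporter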
SF1 AF2mut Luc: counter-screen for DAX1 inhibitors: nonselective inhibitors with SF-1 AF2 mutant | inhibition, % at 6.8 µM | 78% of 2,400 active | AID 652136 | shares compounds with DAX1 inh-1 | HEK293 StAR-luciferase, luminescence;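 active = inhibition above the mean of all tested compounds plus 3 SD, cut at about 3% in these data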;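 also: 0% = DAX-1 transfected cells with DMSO and 100% = cells without DAX-1 with DMSO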
* hit, by the source's call; x = no result shown. Most compounds without a hit are left out; they make up all but 4.8% or so of the library.

SMILES	Rev-erbA mod	ssDAF-12 act	DAX1 inh-1	hcDAF-12 act	hgDAF-12 ag	DAX1 inh-2	DAX1 conf	SF1 AF2mut Luc
COc1ccc(C(=O)CSc2nccn2C)c(OC)c1	0	0	6.9*	3	11*	1	5.5*	3
COc1cc2ccccc2cc1C(=O)Nc1ccc(C)cn1	0	0	5.5*	5.7*	11*	1	13*	6.8*
COC(=O)C1=C(C)N(Cc2cccc(C(F)(F)F)c2)C(=NCc2cc(OC)c(OC)c(OC)c2)NC1c1cccc(F)c1 (stereo not given)	-3	-1	1	0	0	x	x	x
O=C(N/N=C/c1ccsc1)c1ccccn1	1	1	5.7*	6.3*	13*	5.0*	4.7*	3
CN(C)CCNc1ccc(CO)c2sc3ccc(O)cc3c(=O)c12	11	0	-5	1	-8	-4	x	x
Cc1cc(Cl)ccc1OCc1cn2cccnc2n1	0	-1	8.0*	2	11*	1	8.3*	4.0*
Cc1c(C(=O)N2CCCCC2)oc2ccc(Br)cc12	0	1	5.5*	1	11*	0	5.8*	4.0*
Nc1c(C(=O)Nc2ccc3c(c2)OCCO3)nnn1Cc1ccccc1Cl	0	-1	7.0*	2	7	0	9.1*	5.5*
CC(=O)NC(CC(=O)N1CCN(C(C)=O)CC1)c1ccccc1 (stereo not given)	2	-1	5.3*	0	1	0	3	0
Cc1cccc(C(=O)Nc2ccn(C)n2)c1	-7	-1	4.9*	0	8	2	5.8*	3.0*
Cc1ccc(OCC(=O)Nc2ccon2)c([N+](=O)[O-])c1	-1	0	5.3*	3	6	2	6.5*	3.7*
CC(=O)CC[C@H]1CC[C@]2(CCCN(Cc3nccn3C)C2)O1	-5	-1	1	0	-3	x	x	x
CC(C)(C)c1cc(NC(=O)c2cccs2)no1	0	1	11*	4	11*	0	12*	7.2*
CCN(CC)C(=O)CC[C@H]1CC[C@]2(CCCN(CC3CC3)C2)O1	2	-1	0	-1	-2	x	x	x
COc1ccc(S(=O)(=O)N(C)C[C@@H]2Oc3c(NC(=O)Nc4ccccc4)cccc3C(=O)N([C@@H](C)CO)C[C@H]2C)cc1	-9	-1	x	-1	-5	x	x	x
O=C1[C@@H](C2CCCCC2)[C@@H]2c3ccccc3C=NN2[C@@H]2c3ccccc3C=NN12	-10	-1	-1	-1	-2	x	x	x
CCN(CCn1cccn1)C(=O)c1cc(COc2ccccc2SC)on1	0	0	4.6*	1	10	3	7.1*	5.4*
CCOc1ccc(-n2c(SCC(=O)Nc3ccc(OCc4ccccc4)cc3)nnc2-c2ccc(Cl)cc2)cc1	2	-1	0	1	0	x	x	x
O=C(NCc1ccccn1)c1cccc(S(=O)(=O)N2CCCCC2)c1	1	-1	4.7*	1	4	0	2	2
COC(=O)C1=C(C)N(C)C(=NCc2ccc3c(c2)OCO3)NC1c1cccc(C(F)(F)F)c1 (stereo not given)	3	-1	-1	-1	-2	x	x	x
CC(C)C[C@@H]1COc2cc(Br)ccc2S(=O)(=O)N1Cc1cn(Cc2ccc(Br)cc2)nn1	3	-2	0	-1	-1	x	x	x
CC(=O)c1cc(-c2cc3ccccc3o2)c(=O)n2c1CCC2	17	-2	0	2	-1	x	x	x
C=CCOc1c(Br)cc(/C=N/Nc2ccc(C(=O)O)cc2)cc1OCC	-3	-1	7.3*	4	12*	1	13*	8.7*
O=C(NCCN1CCC(n2c(=O)[nH]c3cc(Cl)ccc32)CC1)c1ccc(F)cc1	1	-1	1	1	1	x	x	x
COc1ccc(-c2cscc2N)cc1	-1	-1	-2	-1	1	x	x	x
SMILES	Rev-erbA mod	ssDAF-12 act	DAX1 inh-1	hcDAF-12 act	hgDAF-12 ag	DAX1 inh-2	DAX1 conf	SF1 AF2mut Luc
O=C(CCCN1C(=O)S/C(=C/C=C/c2ccccc2)C1=O)Nc1ccc(C(=O)O)cc1	-8	-1	5.3*	3	0	1	5.2*	3.8*
CCCN1CCN(CCCNC(=O)C(CC)n2nc(C)c3sc4ccccc4c3c2=O)CC1 (stereo not given)	0	-1	5.3*	2	1	1	3	4.3*
O=C(O)c1ccc(C=C(c2nc3ccccc3s2)c2nc3ccccc3s2)cc1	7	-1	0	4	2	0	x	x
CN1CCN(c2ccc(-c3cccc(NC(=O)COc4ccccc4)c3)nn2)CC1	-2	1	10*	5	13*	1	7.2*	2
CCCCc1ccc(NC(=O)c2cnccn2)cc1	2	0	8.9*	4	12*	-1	11*	7.5*
Cc1ccc(Cn2nnc3c2-c2ccccc2S(=O)(=O)N(C2CC2)C3)cc1	-3	-1	-1	-4	0	x	x	x
CN(C)c1ccc(CNn2cnnc2SCc2ccc(F)cc2)cc1	5	-2	-1	-2	-4	-1	x	x
COc1ccccc1OCCCC(=O)Nc1nnc(C2CCCO2)s1 (stereo not given)	-7	-1	6.1*	1	0	1	4.2*	3.7*
CCOc1ccc(S(=O)(=O)N(CC(=O)O)c2ccc(C)cc2)cc1	-4	-2	0	0	0	0	x	x
CCOC(=O)N1CCC(NC(=O)c2ccc3c(c2)N=C(C)c2c(C)ccc(C)c2S3)CC1	3	-1	9.0*	-2	-1	0	15*	-6
Cc1ccccc1C(=O)Nc1ccc(N2CCCC2)cc1	-6	-1	2	-1	3	0	x	x
C/C(=N\NC(=O)c1ccco1)c1ccc(NC(=O)C(F)(F)F)cc1	-1	-1	7.2*	5	9	2	2	1
O=C(NCCc1ccccn1)c1ccc(OC2CCN(CCc3ccccc3)CC2)cc1	3	0	5.8*	3	12*	1	9.1*	4.1*
CC(Oc1ccc2cc(-c3ccccc3)c(=O)oc2c1)C(=O)NCC1CCC(C(=O)O)CC1 (stereo not given)	-7	-1	0	-1	-4	2	x	x

Screening results deposited in PubChem by several laboratories.
